Assay results as given in PubChem BioAssay (NCI).
This is part of a sample that, as a whole, favours compounds with a hit. Of some 83,000 tested, about 20% had one in any assay.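 Cells were grown in 96-well plates and exposed to the test compound at a single concentration for 48 hours; results are reported as percent growth, with values below 10 considered active.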 Calls of active or inactive are those of the source.

Assays:
Assay in all cases: NCI-60 one-dose screen, 48 h (100 = growth as untreated, 0 = no growth, -100 = all killed)
Settings in all cases: 10 µM unless noted
[1] = test system: HCT-15 colon
[2] = test system: SNB-75 CNS
[3] = test system: SNB-19 CNS
[4] = test system: U251 CNS
[5] = test system: PC-3 prostate
[6] = test system: UACC-62 melanoma
[7] = test system: LOX IMVI melanoma
[8] = test system: SK-MEL-28 melanoma
[9] = test system: SK-MEL-5 melanoma
[10] = test system: HT29 colon

Measured: growth

Cc1[nH]ccc2cc3nc4ccccc4c3cc12
inactive: [1] 20.3% | [2] 40% | [3] 44.9% | [4] 26.4% | [5] 33.4% | [6] 62% | [7] 12% | [8] 54.5%

O=C(Nc1ccccc1S)c1ccccc1
inactive: [1] 108% | [2] 81.7% | [3] 100% | [4] 94.8% | [5] 88.5% | [9] 114% | [6] 86.6% | [7] 84.9% | [8] 112%

O=C1/C=C/[C@@H](O)[C@@H]2C[C@@H](O)C[C@H]2/C=C/CCC[C@H](CO)O1
inactive: [1] 26.2% | [2] 35.7% | [3] 48.8% | [4] 24.1% | [5] 39.5% | [6] 15.8%
active: [9] -88% | [7] -44.8% | [8] -18.8%

O=C(Nc1ccccc1OC(=O)c1ccccc1)c1ccccc1
inactive: [10] 51.9% | [2] 101% | [3] 87.4% | [4] 47% | [5] 88.5% | [9] 97.4% | [6] 82.6% | [7] 60.1% | [8] 118%

COc1cc(-c2nnc(-c3nc(-c4cc(OC)c(OC)c(OC)c4)n4ccccc34)o2)ccc1N
inactive: [1] 64.5% | [2] 75% | [3] 77.7% | [4] 64.2% | [5] 69% | [9] 56.1% | [6] 60.9% | [7] 56.3% | [8] 97.8%

COc1cc(Cl)cc(-c2nn(-c3cccc(NC(=O)c4cc(C(F)(F)F)cc(C(F)(F)F)c4)c3)cc2-c2ccncc2)c1
inactive: [1] 58.6% | [2] 60.8% | [3] 86.4% | [4] 60.7% | [5] 35.6% | [9] 67.3% | [6] 81.4% | [7] 76.1% | [8] 78.8%

COc1cc(/C=C2\CN(S(=O)(=O)c3ccc(C)cc3)C/C(=C\c3cc(CN4CCOCC4)c(O)c(OC)c3)C2=O)cc(CN2CCOCC2)c1O
inactive: [2] 25.8% | [3] 12.9% | [4] 15.5%
active: [1] -31.3% | [5] 2.79% | [9] -63.4% | [6] -45.8% | [7] -49.3% | [8] -33.2%

O=C1CNc2cc(Cl)ccc2N1
inactive: [1] 109% | [2] 89.8% | [3] 107% | [4] 101% | [5] 104% | [9] 99.9% | [6] 101% | [7] 101% | [8] 107%

Fc1ccc(-c2nn3c(-c4cc(C(F)(F)F)cc(C(F)(F)F)c4)nnc3s2)cc1
inactive: [1] 89.7% | [10] 40.2% | [9] 56% | [6] 53.3% | [7] 63.9% | [8] 72%
active: [3] 8.33% | [4] 4.98%

COc1cc(/C=C/c2cc(/C=C/c3ccc(O)c(OC)c3)n(C(=O)Cc3ccccc3)n2)ccc1O
active: [1] 6.11% | [2] 0.658% | [3] 7.03% | [5] 3.01% | [9] -31.8% | [6] 1.59% | [7] 5.18% | [8] -4.66%

COc1cnc2c(c1)C(=O)c1c-2n(CCCN2CCNCC2)c(=O)c2cc(F)ccc12
inactive: [3] 18.3% | [5] 22.8%
active: [10] -42.1% | [2] -7.98% | [4] 2.03% | [9] -88.5% | [6] -0.448% | [7] -86.8% | [8] -60.5%

N#Cc1c(-c2ccccc2)cc(-c2ccccc2)n(CC(=O)O)c1=O
inactive: [1] 32.6% | [10] 24.2% | [3] 58.3% | [4] 47.5% | [5] 70.4% | [6] 28.6% | [7] 52.5% | [8] 60.6%

CC(=O)Nc1c(Cl)cc2c(c1Cl)Cc1cc([N+](=O)[O-])ccc1-2
inactive: [1] 101% | [2] 36.6% | [3] 95.8% | [4] 89% | [5] 72.6% | [9] 55.9% | [6] 65.3% | [7] 86.2% | [8] 102%

c1cc[n+](Cc2ccnc3ccccc23)cc1
inactive: [1] 64.3% | [2] 53.6% | [3] 103% | [5] 80.8% | [9] 107% | [6] 104% | [7] 90.8% | [8] 104%

COc1ccccc1NC(=O)c1sc2nc3c(cc2c1N)C(=O)CCC3
inactive: [1] 47.3% | [2] 56.6% | [3] 64.6% | [4] 65.1% | [9] 38.9% | [6] 44.4% | [7] 79.4% | [8] 59.1%
